# From the supplement of paper PMC11219838
# Values without a mark were called inactive.
# Assays:
# Settings in all cases: 60 µM; 5 days; temperature: 20 °C
# Meloidogyne hapla J2 = experiment: proportion of mobile M. hapla J2 relative to DMSO control (fraction of DMSO control); higher = more viable, less nematicidal, active = 0.7 or less
# Summary of the method: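 About 25 M. hapla J2 were placed in each well of a 96-well plate in distilled water, and compound was pinned in to a final 60 µM with 0.6% v/v DMSO. The sealed plates were shaken at 200 rpm at 20 °C for 5 days, after which 2 µL of 1 M NaOH went into each well. Mobility was then scored under the microscope and divided by the mean value from DMSO-only wells on the same plate. Each plate held eight such DMSO wells, and two biological replicates were averaged.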
# [1] = test system: Caenorhabditis elegans dauer (daf-2(e1370)); experiment: proportion of mobile C. elegans dauer larvae relative to DMSO control (fraction of DMSO control); higher = more viable, less nematicidal, active = 0.63 or less; extreme values may be limits of the assay
# Summary of the method: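 Synchronized C. elegans daf-2(e1370) larvae were held at 25 °C for 48 h on MYOB plates with E. coli OP50 to form dauers, and about 20 dauers were added per 96-well well in liquid NGM. Compound was pinned to 60 µM final (0.6% v/v DMSO), and sealed plates were shaken at 200 rpm for 5 days at 20 °C. The proportion of mobile worms was scored under a dissection microscope relative to DMSO controls and averaged over two biological replicates.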
# Ditylenchus dipsaci = experiment: proportion of mobile D. dipsaci (mixed stage) relative to DMSO control (fraction of DMSO control); higher = more viable, less nematicidal, active = 0.86 or less; extreme values may be limits of the assay
# Summary of the method: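 Ditylenchus dipsaci nematodes were cultured on pea plants in Gamborg B-5 agar, then extracted into water through a filter funnel, and roughly 20 worms in distilled water were placed in each well of a 96-well plate. Compound was pinned in to a final concentration of 60 µM (0.6% v/v DMSO), and the sealed plates were shaken at 200 rpm for 5 days at 20 °C. Mobile worms were counted under the microscope after 2 µL of 1 M NaOH was added. Mobility is given relative to DMSO controls as the mean of two biological replicates.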
Compound,proportion of mobile M. hapla J2 (Meloidogyne hapla J2),proportion of mobile C. elegans dauer larvae [1],proportion of mobile D. dipsaci (Ditylenchus dipsaci)
COc1ccc(CCC(=O)Nc2ccc(-c3noc(-c4ccc(F)cc4)n3)cc2)cc1,0.746,1,1
CC(C)(C)c1ccc(OCc2nc(-c3ccncc3)no2)c(Br)c1,0.875,1,1
Cc1ccc(OCc2nc(-c3ccc(F)cc3)no2)cc1C,1.03,1,1
O=C(Nc1ccc(-c2noc(-c3ccc(Cl)cc3)n2)cc1)c1ccco1,1.04,1,1
COc1cccc(-c2noc(-c3ccc(Cl)cc3)n2)c1,0.983,0.562 (active),1
COc1cccc(NC(=O)c2ccccc2-c2nc(-c3ccc(F)cc3)no2)c1,0.822,1,1
Cc1ccc(-c2nnc(SCC(=O)Nc3c(C)cc(C)cc3C)o2)cc1,0.979,1,1
Clc1ccc(-c2noc(-c3cccnc3)n2)cc1,1,0.452 (active),1
Ic1ccccc1-c1nc(-c2cccnc2)no1,1.02,1,1
Cc1ccc(-c2nnc(SCC(=O)Nc3cc(C)ccc3C)o2)cc1,0.982,1,1
Cc1cccc(-c2noc(-c3ccc(C)cc3Cl)n2)c1,0.964,1,1
Brc1ccc(OCc2nc(-c3cccs3)no2)cc1,0.963,1,1
Cc1cc(Cl)ccc1OCc1nc(-c2cccnc2)no1,1,1,1
CC(C)C(=O)Nc1ccccc1-c1nc(-c2ccncc2)no1,0.987,1,1
COc1ccc(-c2nnc(SCC(=O)N3CC(C)CC(C)C3)o2)cc1 (centres undefined),1.05,1,1
COc1ccc(-c2noc(COc3ccc(Cl)cc3)n2)cc1,1.04,1,1
COc1ccc(-c2nnc(SCc3ccc(C#N)cc3)o2)cc1,0.942,1,1
FC(F)(F)c1ccc(-c2noc(-c3ccccc3Cl)n2)cc1,1.04,1,1
COc1nc(-c2ccc(Cl)cc2)ccc1-c1noc(C)n1,1.03,1,1
COc1ccc(-c2nnc(SCC(=O)Nc3ccccc3F)o2)cc1,1.04,1,1
COc1ccc(-c2noc(-c3ccc(Br)cc3)n2)cc1,1.04,1,1
O=C(CSc1nnc(-c2ccncc2)o1)Nc1ccccc1Cl,0.724,1,1
CCCOc1ccc(-c2nc(-c3cccnc3)no2)cc1,0.945,1,1
COC(=O)c1ccc(CSc2nnc(-c3cccnc3)o2)cc1,1.03,1,1
Cc1nc(CSc2nnc(-c3ccccc3)o2)cs1,0.282 (active),1,1

Compound,proportion of mobile M. hapla J2 (Meloidogyne hapla J2),proportion of mobile C. elegans dauer larvae [1],proportion of mobile D. dipsaci (Ditylenchus dipsaci)
CCCc1ccc(-c2ccc(-c3nc(-c4ccccn4)no3)cc2)cc1,0.978,1,1
Brc1ccc(-c2nc(-c3ccncc3)no2)cc1,0.953,0.767,1
N#Cc1cccc(CSc2nnc(-c3ccncc3)o2)c1,0.745,1,1
Cc1ccc(-c2nc(-c3ccncc3)no2)c(Cl)c1,0.979,1,1
Cc1ccc(-c2noc(COc3cc(C)ccc3C)n2)cc1,0.994,1,1
CCc1ccc(C(=O)Nc2ccccc2-c2nc(-c3cccnc3)no2)cc1,1.03,1,1
COc1ccc(-c2noc(COc3ccc(C)c(C)c3)n2)cc1,0.969,1,1
COc1ccc(CCC(=O)Nc2ccc(-c3noc(COc4ccccc4C)n3)cc2)cc1,0.898,1,1
COc1ccccc1OCc1nc(-c2cccc(C)c2)no1,0.871,1,1
CCc1cccc(C)c1NC(=O)CSc1nnc(-c2ccccc2)o1,1.04,1,1
COc1nc(-c2ccc(C)cc2)ccc1-c1noc(-c2cccc(C)c2)n1,0.949,1,1
Cc1cc(C)c(C)c(OCc2nc(-c3ccccc3)no2)c1,0.95,1,1
COc1ccc(NC(=O)CSc2nnc(-c3ccccc3)o2)cc1,0.907,1,1
COc1ccc(-c2noc(COc3ccc(C)cc3Br)n2)cc1,1.01,1,1
Cc1ccc(CSc2nnc(-c3cccc(Br)c3)o2)c(C)c1,1.02,1,1
COc1ccc(-c2noc(-c3ccccc3Br)n2)cc1,0.765,1,1
Cc1ccc(-c2nnc(SCc3ccccc3Cl)o2)cc1,0.964,1,1
Cc1cnc(NC(=O)CSc2nnc(-c3cccc(Cl)c3)o2)s1,0.97,1,0.9
COc1ccc(Cl)cc1NC(=O)CSc1nnc(-c2ccc(C)cc2)o1,0.982,1,1
COc1ccc(-c2noc(CSc3nc(C)cc(C)n3)n2)cc1,0.992,1,0.833 (active)
CC(=O)c1c(C)cc(C)c(CSc2nnc(-c3ccco3)o2)c1C,0.906,1,1
Clc1ccc(-c2nc(-c3ccncc3)no2)c(Cl)c1,0.942,1,1
COc1ccc(-c2noc(COc3ccc(Cl)c(C)c3)n2)cc1,1.02,1,1
CC(C)Oc1ccc(-c2nc(-c3ccccn3)no2)cc1,0.943,0.0263 (active),1
Brc1ccc(CSc2nnc(-c3ccncc3)o2)cc1,1.01,1,1

Compound,proportion of mobile M. hapla J2 (Meloidogyne hapla J2),proportion of mobile C. elegans dauer larvae [1],proportion of mobile D. dipsaci (Ditylenchus dipsaci)
O=C(CSc1nnc(-c2ccccc2)o1)Nc1ccc(F)cc1F,1.03,1,1
CCOc1cc(-c2noc(-c3ccncc3)n2)ccc1OC,0.745,1,1
CCOc1nc(-c2ccc(C)cc2)ccc1-c1noc(-c2cccnc2)n1,0.842,1,1
Cn1c(SCc2nc(-c3ccc(Br)cc3)no2)nnc1-c1ccco1,0.835,1,1
Clc1ccc(CSc2nnc(-c3ccc(Cl)cc3)o2)cc1,0.914,1,1
CC(C)(Oc1ccc(Cl)cc1)c1nc(-c2ccncc2)no1,0.91,1,1
O=C(NCCc1ccccc1)c1ccccc1-c1nc(-c2ccccc2Cl)no1,0.669 (active),1,1
Fc1ccccc1OCc1nc(-c2ccc(Cl)cc2)no1,1,1,1
Clc1ccc(-c2noc(-c3ccccc3Br)n2)cc1,0.995,1,1
CCn1c(SCc2nnc(-c3ccccc3)o2)nnc1-c1ccco1,0.948,1,1
CCOc1nc(-c2ccccc2)ccc1-c1noc(-c2ccccc2F)n1,0.926,1,1
COc1ccc(-c2noc(COc3ccccc3)n2)cc1,1.02,1,1
COc1cccc(-c2nc(-c3ccc(Br)cc3)no2)c1,0.997,0.6 (active),1
COc1ccccc1-c1noc(-c2ccc(C(C)(C)C)cc2)n1,1.03,1,1
CCN(Cc1ccccc1)C(=O)c1ccccc1-c1nc(-c2cccc(C)c2)no1,0.579 (active),1,1
Cc1ccc(-c2nc(-c3ccccn3)no2)cc1C,1.03,1,1
Fc1ccc(-c2noc(-c3ccc(F)cc3)n2)cc1,1.01,1,1
N#Cc1ccc(CSc2nnc(-c3ccco3)o2)cc1,0.607 (active),1,1
O=C(CSc1nnc(-c2ccc(Cl)cc2)o1)NCc1ccccc1,0.901,1,1
COc1ccccc1-c1nnc(SCC(=O)Nc2nc(C)cs2)o1,0.91,1,1
COc1ccccc1-c1nc(-c2ccccc2)no1,1,1,1
Brc1cccc(-c2noc(-c3ccc4c(c3)OCO4)n2)c1,1.03,1,1
Clc1ccc(OCc2nc(-c3ccc(Br)o3)no2)cc1,0.945,1,1
